Screening results as filed in PubChem.
Rows were chosen to be rich in hits. Some 11% of all compounds tested hit in one or more screens of this group.
RORg inh: inhibitors of mouse ROR gamma transcriptional activity. Potency, µM (titrated, usually from 53.6 µM), usual class: inhibitors. Drosophila S2 Gal4-RORgamma UAS-luciferase reporter, 20 h. 310,000 compounds, 5.4% hits. P51450; also: nearly all actives have a fitted effect of over 60% in size
Target sequence (P51450 whole entry, looked up, the tested form may be a part): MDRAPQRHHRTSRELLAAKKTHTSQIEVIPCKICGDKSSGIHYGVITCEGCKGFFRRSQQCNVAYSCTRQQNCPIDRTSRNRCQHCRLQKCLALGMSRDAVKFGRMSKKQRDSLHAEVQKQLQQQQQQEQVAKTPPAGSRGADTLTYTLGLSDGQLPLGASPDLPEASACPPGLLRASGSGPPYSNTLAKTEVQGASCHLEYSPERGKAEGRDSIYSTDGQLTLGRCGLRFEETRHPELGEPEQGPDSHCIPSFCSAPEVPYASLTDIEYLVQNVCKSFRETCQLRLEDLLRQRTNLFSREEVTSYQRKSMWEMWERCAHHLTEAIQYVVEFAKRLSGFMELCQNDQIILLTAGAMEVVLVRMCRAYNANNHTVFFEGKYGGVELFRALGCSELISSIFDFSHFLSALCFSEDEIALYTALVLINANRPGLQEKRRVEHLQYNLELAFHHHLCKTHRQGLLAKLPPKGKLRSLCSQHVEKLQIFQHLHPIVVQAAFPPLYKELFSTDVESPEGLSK
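Drosophila Schneider cells stably carrying a metallothionein-driven Gal4 DBD–ROR gamma fusion and a UAS-Photinus luciferase reporter were exposed to compound for 1 hr, then induced with copper sulfate (700 uM final) for 20 hr at ambient temperature before luminescence reading.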
SW480 rerep: induces DNA re-replication in SW480 colon adenocarcinoma cells; SW480 DNA re-replication, Hoechst DNA content imaging, 48 h; Potency, µM (highest dose often 46.1 µM), most hits filed as activators; 340,000 compounds, 1.8% hits; AID 624297; also: nearly all actives have a fitted effect of over 55% in size
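Per well, 250 cells were exposed to pinned compound for 48 hr. Nuclear DNA was visualised with Hoechst (40 min, 37 C) and total object intensity recorded by fluorescence scanning.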
Gal4-VP16 FLuc: Gal4-VP16 reporter inhibition counter-screen; AID 2546; 310,000 compounds, 3.5% hits; Potency, µM (doses to about 53.6 µM), actives largely listed as inhibitors; Drosophila S2 Gal4-VP16 UAS-luciferase, luminescence, 20 h;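 also: Gal4-VP16 expression switched on by copper sulfate through the metallothionein promoter; nearly all actives have a fitted effect of over 50% in size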
MCF10A rereplic: DNA re-replication induction in MCF 10a cells; MCF 10A DNA re-replication, Hoechst nuclear intensity, 48 h; Potency, µM (doses to about 46.1 µM), hits mostly activators; 350,000 compounds, 2.9% hits; AID 624296; also: nearly all actives have a fitted effect of over 50% in size
IL1B secr inh: blocks inflammasome-driven IL-1 beta release; THP-1 LPS/ATP IL-1B secretion, AlphaLISA, 16 h; hits give low values; activity change, % at 57.5 µM; 360,000 compounds, 4.7% hits; AID 743279; in the data active = activity change below about -50%; inconclusive = mostly about -30% to -49%
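Secreted IL-1B measured by AlphaLISA bead assay after 16 h compound exposure of THP-1 cells; compounds (final up to 57.5 uM) added 1 h before LPS (250 ng/mL) and ATP (1.25 mM) stimulation; lower signal means less secretion.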
Of the large screens only hits and unclear results are named; the others gave an inactive call; ! = not active in a repeat. Unless noted, calls follow the shape of the dose curve; as a rule, active = well fitted curve in the direction sought with a large enough effect; inconclusive = small, poorly fitted or top-dose-only effect, or another doubt; inactive = no such curve, though single readings can be large; an effect the other way counts as inactive or inconclusive.

CN1C(=O)[C@H]2[C@@H](c3ccc(C(F)(F)F)cc3)N[C@]3(CCCN(CC4CCCCC4)C3=O)[C@H]2C1=O	none (no result: RORg inh, SW480 rerep, Gal4-VP16 FLuc, MCF10A rereplic)
CC(C)C(=O)Nc1nnc(Cc2c[nH]c3ccccc23)s1	SW480 rerep inconclusive, MCF10A rereplic 8.2µM
Cc1csc(NC(=O)c2cccs2)n1	none
CN(C1=C(NC(=O)c2ccccc2)C(=O)c2ccccc2C1=O)C1CCS(=O)(=O)C1 (stereo unspecified)	RORg inh 14µM, SW480 rerep inconclusive, Gal4-VP16 FLuc 7.1µM, MCF10A rereplic 23µM, IL1B secr inh inconclusive
C=CCn1c(CSc2ccc(C)cc2)n[nH]c1=S	RORg inh 3.98µM, Gal4-VP16 FLuc 14.1µM
N=c1c(S(=O)(=O)c2ccc(F)cc2)cc2c(=O)n3ccccc3nc2n1CC1CCCO1 (stereo unspecified)	SW480 rerep 18.4µM, MCF10A rereplic 16.4µM
Cc1ccccc1C(=O)c1c[nH]c(C(=O)N2CCN(c3ccccc3F)CC2)c1	IL1B secr inh -66.2
S=c1[nH]nc(-c2ccc(Cl)cc2Cl)n1-c1ccccc1	Gal4-VP16 FLuc inconclusive
CCC(C)c1ccccc1NC(=O)COC(=O)c1ccc2[nH]c3c(c2c1)CCCC3 (stereo unspecified)	SW480 rerep inconclusive, Gal4-VP16 FLuc 20µM, MCF10A rereplic 8.2µM
COc1cccc(N/C(SCc2cccc([N+](=O)[O-])c2)=C(/C#N)C(=O)NCc2cccs2)c1	IL1B secr inh -55
CC(C)(C)C1CCC(OCC(O)CN2CCN(c3ccccc3)CC2)CC1 (stereo unspecified)	MCF10A rereplic 21µM
CCCNC(=O)C1(C)CCN(C(=O)c2ccc(C)c(F)c2)C1 (stereo unspecified)	none (no result: RORg inh, SW480 rerep, Gal4-VP16 FLuc, MCF10A rereplic)
O=C(NCc1ccccn1)Nc1ccc(Cl)cc1Cl	MCF10A rereplic inconclusive, IL1B secr inh inconclusive
CN(C)c1cccc(C(=O)Nc2nc3ccccc3[nH]2)c1	RORg inh 5µM, SW480 rerep inconclusive, Gal4-VP16 FLuc 11µM, IL1B secr inh inconclusive
Cc1cccc(N=C2CSC(=O)N2)c1	none
COc1ccc(CN(C)C(=O)c2cc(-c3ccccc3)nc3ccc(C)cc23)c(OC)c1OC	MCF10A rereplic inconclusive, IL1B secr inh -64.1
Cc1ccc(C(=O)NCC(=O)OCC(=O)N(CC(C)C)c2c(N)n(Cc3ccccc3)c(=O)[nH]c2=O)s1	none (no result: RORg inh, SW480 rerep, Gal4-VP16 FLuc, MCF10A rereplic)
CCN(C(=O)COC(=O)c1cc(-c2cccs2)nc2ccccc12)C1CCS(=O)(=O)C1 (stereo unspecified)	MCF10A rereplic inconclusive, IL1B secr inh -53.6
CCc1ccc(OCC(=O)NNC(=O)c2cnccn2)c(Br)c1	RORg inh inconclusive, Gal4-VP16 FLuc 6.3µM, MCF10A rereplic inconclusive
COc1cc(OC)cc(C2=Cc3ccc(OC)cc3C(CC(C)=O)N2c2ccc(-c3cccs3)cc2)c1 (stereo unspecified)	none (no result: RORg inh, SW480 rerep, Gal4-VP16 FLuc, MCF10A rereplic)
O=C(/C=C/c1ccc2c(c1)OCO2)NCCSCc1ccc(Cl)cc1	MCF10A rereplic inconclusive
Cc1ccc(C23CC4CC(CC(NC(=O)N5CCN(C)CC5)(C4)C2)C3)cc1	RORg inh 13µM, IL1B secr inh inconclusive
C[C@@H]1COC(=O)O1	none (no result: SW480 rerep, MCF10A rereplic, IL1B secr inh)
COc1ccc(NC(=O)COc2ccc(/C=C/c3cc[n+](C)cc3)cc2OC)cc1	SW480 rerep 8.2µM, MCF10A rereplic inconclusive, IL1B secr inh -54
COc1ccc(/C=C(/NC(=O)c2ccccc2)C(=O)N/N=C/c2sccc2C)cc1	RORg inh 13µM, Gal4-VP16 FLuc inconclusive, MCF10A rereplic inconclusive
COc1ccc(/C=C2\SC(=O)N(CC(=O)Nc3cccc(C)c3)C2=O)cc1O	RORg inh inconclusive, SW480 rerep inconclusive, Gal4-VP16 FLuc 17.8µM, MCF10A rereplic 20.6µM, IL1B secr inh inconclusive
CCCCCCn1c(O)c(/C=C2\C=NN=C2c2ccccc2)sc1=S	SW480 rerep inconclusive, MCF10A rereplic inconclusive, IL1B secr inh -87
O=C1/C(=C/c2ccc(F)cc2)SC(=S)N1Nc1ncc(C(F)(F)F)cc1Cl	SW480 rerep inconclusive, MCF10A rereplic 3.66µM
CC(/C=C1\SC(=O)N(CC(=O)Nc2ccc(O)cc2)C1=O)=C\c1ccccc1	MCF10A rereplic inconclusive, IL1B secr inh -76.4
O=C(c1cccn2c(=O)c3cc(Cl)ccc3nc12)N1CCN(Cc2ccc3c(c2)OCO3)CC1	SW480 rerep 18µM, MCF10A rereplic 10µM
COc1ccc(CCNC(=O)c2c(C)nn(CC(C)C)c2Cl)cc1	none
Cc1[nH]c2ccc(C(=O)NCc3ccccn3)cc2c1C	IL1B secr inh inconclusive
CCc1cccc(C)c1NC(=S)NCc1ccc2c(c1)cc(C)n2C	RORg inh 5.62µM, SW480 rerep 14.6µM, Gal4-VP16 FLuc 7.94µM, MCF10A rereplic 14.6µM
Cc1c(Cc2ccccc2)c(=O)oc2cc(OCC(=O)N[C@@H](Cc3ccccc3)C(=O)O)ccc12	none
O=C(Nc1ccccc1C(=O)O)c1cc(S(=O)(=O)Nc2cccc(F)c2)ccc1Cl	none
COc1ccc(CCNC(=O)c2cc3c(=O)n4cccc(C)c4nc3n(CC3CCCO3)c2=N)cc1 (stereo unspecified)	SW480 rerep 8.2µM, MCF10A rereplic 9.2µM
COc1ccc(CN2C(=O)CN(S(C)(=O)=O)CC2(C)C(=O)Nc2ccc3c(c2)OCCO3)cc1OC (stereo unspecified)	none (no result: RORg inh, SW480 rerep, Gal4-VP16 FLuc, MCF10A rereplic)
COc1cccc(NC(=O)c2nc(SC)ncc2Cl)c1	none
CCOc1ccccc1CNc1nnnn1C	none
CC(=O)OCC1C2CC[C@H]3C(OCc4ccc(F)cc4C(F)(F)F)OC[C@]4(C)[C@H]3C2=C(CN4C(=O)OC(C)(C)C)[C@H](C)C1COC(C)=O (stereo partly specified)	none (no result: SW480 rerep, MCF10A rereplic, IL1B secr inh)
CCCCn1c(CCn2nc(C)c(Br)c2C)n[nH]c1=S	RORg inh 11µM, Gal4-VP16 FLuc inconclusive
C[C@]12CCC(=O)C[C@@H]1CC[C@@H]1[C@@H]2CC[C@]2(C)C=CC[C@@H]12	MCF10A rereplic 29.9µM!
C=CCN(CC=C)S(=O)(=O)c1ccc(NC(=S)NC(=O)/C=C/c2cccc3ccccc23)cc1	RORg inh 2.2µM, Gal4-VP16 FLuc inconclusive
COc1ccc(C(OCC(O)CNC(C)c2ccccc2)c2ccc(OC)cc2)cc1 (stereo unspecified)	SW480 rerep inconclusive, MCF10A rereplic inconclusive, IL1B secr inh -98
O=C(O)C1CCC(N2C(=O)C3C4CCC(C4)C3C2=O)CC1 (stereo unspecified)	none
COc1ccc(-n2c(Cc3ccccc3)nnc2SCc2ccc([N+](=O)[O-])cc2)cc1	none
C=CCn1c(SCN2C(=O)c3ccccc3C2=O)nc2ccc(Cl)cc2c1=O	RORg inh 8.91µM, Gal4-VP16 FLuc 7.94µM
O=[N+]([O-])c1ccc(CSc2nnc(SCc3ccccc3)s2)cc1	Gal4-VP16 FLuc inconclusive, MCF10A rereplic 6.5µM
C[C@@H]1CCCCO[C@@H](CN(C)C(=O)C2CCCCC2)[C@@H](C)CN([C@H](C)CO)C(=O)c2cc(NC(=O)NC3CCCCC3)ccc2O1	none (no result: RORg inh, SW480 rerep, Gal4-VP16 FLuc, MCF10A rereplic)
COc1ccc(C(C)=O)cc1COC(=O)c1cnc(Cl)c(Cl)c1	SW480 rerep inconclusive, IL1B secr inh -82
CCn1c(=S)[nH]c2c(c1=O)C(C)(C)Cc1ccccc1-2	RORg inh 1µM, Gal4-VP16 FLuc 3.5µM, MCF10A rereplic inconclusive
O=[N+]([O-])c1c(NCCCO)cc(N2CCCCCC2)c2nonc12	Gal4-VP16 FLuc inconclusive
